Structures are written as SMILES. Among all 340,000 compounds or so, about 2,300 (0.68%) were called active. The full list was thinned out, with actives kept by preference. Values without a mark were called inactive. No stated cut-off is given here; in the data, active means growth rescue above about 28% (passing the limit was not always enough); inconclusive means no clear call, values can overlap the other calls.

The experiment in a line: rescue of yeast from PfHsp40 toxicity, primary screen, S. cerevisiae, ATP luminescence (AID 504582).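 Further: yeast W303a lacking pdr1 and pdr3 grown in galactose medium; growth measured after three days at 30 °C.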 The following applies: S. cerevisiae expressing PfHsp40, growth rescue, at 12.5 µM, stronger effect = higher value.
In the case of `C=CCNc1nc(Nc2ccc(Cl)cc2)nc(OC)n1`, the growth rescue is 0.232%. Consider `O=C(CNC(=O)c1ccc(-c2ccccc2)cc1)OCc1ccc(Cl)cc1`, for which the growth rescue is -0.241%. As for `O=C(N/N=C/c1sc(N2CCCCC2)nc1-c1cccs1)c1cccnc1`, the growth rescue is 140% (active). Take `COC(=O)[C@@H]1C[C@@]2(O)[C@H](O)[C@H](O)[C@H](O)C[C@H]2N1Cc1ccc(C)s1`: the growth rescue is -1.59%. As for `CCOC(=O)Cc1csc(SCC(=O)Nc2ccc(C)cc2F)n1`, the growth rescue is 0.85%. For `CCOC(=O)C1CCN(Cc2coc3ccc(Cl)cc3c2=O)CC1`, the growth rescue was -0.75%. Take `CC(C)CNC(=O)COC(=O)/C=C/c1ccccc1[N+](=O)[O-]`: the growth rescue was -0.287%. Consider `O=C1Nc2cc(Cl)c(Cl)cc2N(O)N1c1cc(Cl)cc(Cl)c1`, for which the growth rescue is 7.24%.

`CCCCNc1nc2c(c(=O)n(C)c(=O)n2C)n1Cc1cccc(OC)c1`: the growth rescue is 0.511%. Turning to `CCCCNC(=O)CSc1nccn1Cc1ccccc1`, the growth rescue is 0.912%. Take `CCCc1nc2sc3c(c2c(=O)n1NC(=O)CCCl)CCCC3`: the growth rescue is -0.355%. For the molecule `COc1ccc(C(CNC(=O)c2ccc(NS(=O)(=O)c3ccc(F)c(C)c3)cc2)N(C)C)cc1` (stereo not drawn), the growth rescue is -1.73%. In the case of `CSCCC(NC(=O)COc1ccccc1)C(=O)OCCOc1ccc(F)cc1` (stereo not drawn) it was -0.578%; in that of `Cc1noc(C)c1COc1ccc(C(=O)NCCOc2ccccc2)cc1`, 0.221%; in that of `CCCCCC(=O)N1CCN(S(=O)(=O)c2ccc3c(c2)OCCCO3)CC1`, 1.79%. For the molecule `CCCNC(=O)CSc1nc(Cc2ccccc2)nc2ccccc12`, the growth rescue is 1.34%. For `CC(C)(C)c1ccc(Oc2ccc(N)cc2)cc1`, the growth rescue was 346% (active). Turning to `Nc1ccc(C(=O)Nc2ccccc2N)cc1`, the growth rescue was 0.192%. As for `CCc1ccccc1NC(=O)CSc1nnc(-c2ccncc2)o1`, the growth rescue is -0.233%. `O=[N+]([O-])c1ccc(N2CCN(S(=O)(=O)c3ccccc3)CC2)cc1N1CCc2ccccc2C1`: the growth rescue is -0.201%.

`COc1ccc(CS(=O)/C(Cl)=C(/Cl)C(=O)Nc2ccc(OC)nc2)cc1` (stereo not drawn): the growth rescue was 81.6% (active). As for `O=C(NCCN1CCOCC1)c1cc(Sc2cccc(Cl)c2)nc2ccccc12`, the growth rescue is 1.79%.

For the molecule `O=C(NN=Cc1ccccc1O)NN=Cc1ccccc1O`, the growth rescue is -0.914%. Take `COc1ccc(N2C(=O)/C(=C\c3ccco3)N=C2SCC(N)=O)cc1Cl`: the growth rescue is -0.407%. Regarding `COc1ccc(CNC(=O)C2CCN(C(=O)c3ccco3)CC2)cc1`, the growth rescue was 0.344%. Consider `O=C(/C=C/c1ccccc1[N+](=O)[O-])OCC(=O)N1CCCC1`, for which the growth rescue was 48.9% (active).

In the case of `COc1cc(NC(=O)CSc2ccc(-c3cccnc3)nn2)cc(OC)c1`, the growth rescue is -0.74%. For the molecule `Cc1ccccc1Nc1nnc(SCC(=O)c2cc3ccccc3o2)s1`, the growth rescue was 0.609%. On to `Cc1ccc2nc(C)c3c(c2c1)N(c1ccccc1)CC3`, for which the growth rescue was -0.127%.

Consider `CCOC(=O)c1ccc(N2C(=O)CC(N3CCN(C(=O)c4ccccc4)CC3)C2=O)cc1` (stereo not drawn), for which the growth rescue was 53.1% (active). For the molecule `Cc1ccc(S(=O)(=O)N2CCOCC2)cc1NC(=O)COC(=O)c1cnccn1`, the growth rescue is 0.734%.

For the molecule `COc1ccccc1OCC(=O)Nc1c2c(nn1-c1ccc(F)cc1)CS(=O)(=O)C2`, the growth rescue was 3.47%.

On to `CCCCOC(=O)c1ccc(N2C(=O)CC(N3CCN(C/C=C/c4ccccc4)CC3)C2=O)cc1` (stereo not drawn), for which the growth rescue is 0.282%. In the case of `Cc1ccc(OCC(=O)NNC(=S)NCc2ccccc2)cc1` it was -0.289%; in that of `CCOC(=O)CNC(=O)CSc1ncccc1-c1nc2ccccc2[nH]1`, 0.257%. `CCc1ccc(NC(=O)N[C@H](C(=O)O)C(C)CC)cc1` (stereo partly drawn): the growth rescue was -0.138%. Take `O=C(COC(=O)c1ccc(Br)o1)NC12CC3CC(CC(C3)C1)C2`: the growth rescue was 4.21%. Next, `O=C(NNC(=O)c1cc(S(=O)(=O)N2CCCCC2)ccc1Cl)c1ccccc1O`: 91.7% (active).

Take `COc1cccc(C2c3[nH]c4ccccc4c3CCN2Cc2cccc(C)n2)c1` (stereo not drawn): the growth rescue was 1.72%. With `CCn1c(SC)nc(O)c(C(c2ccc(OC)c(O)c2)c2c(O)nc(SC)n(CC)c2=O)c1=O`, the growth rescue is -0.176%. Take `O=C(NNC(=S)NC(=O)c1cn(-c2ccccc2)nc1-c1ccccc1)c1ccncc1`: the growth rescue was 117% (active). As for `CSCCC(NC(=O)COc1ccccc1)C(=O)N1CCN(c2cccc(C(F)(F)F)c2)CC1` (stereo not drawn), the growth rescue was 197% (active). For the molecule `COC(=O)Cn1cnc2scc(-c3ccc(C)c(C)c3)c2c1=O`, the growth rescue was 151% (active). In the case of `Cc1cccc(NC(=O)c2cccc(C(=O)Nc3cccc(C)c3C)n2)c1C` it was -0.654%; in that of `C/C(Cn1nnc2ccccc21)=N\OC(=O)c1cc(F)c(F)cc1Cl`, 0.415%. On to `COc1ccc(-c2nc3ccccc3c(=O)n2CCc2ccc(O)cc2)cc1`, for which the growth rescue is 31.2% (active).

Consider `O=C(c1ccc2c(c1)OCO2)N1CCNc2ccccc2C1`, for which the growth rescue was -1.38%. With `C[C@H](NC(=O)c1ccccc1Cl)C(=O)OCCOc1cccc(Cl)c1`, the growth rescue was 4.16%. `O=C(NC(=S)Nc1cccc(-c2ccc(CO)o2)c1)c1cccs1`: the growth rescue is 5.49%. As to `CSCc1cc(N(C)C)nc(SCc2ccc(Cl)cc2Cl)n1`, the growth rescue is 119% (active). Next, `COC(=O)/C=C\C(=O)Nc1cccc([N+](=O)[O-])c1`: 233% (active); `O=C(N[C@@H](Cc1c[nH]c2ccccc12)C(=O)O)OCC1c2ccccc2-c2ccccc21`: -1.08%. Regarding `Cc1cccc(N2C(=O)c3ccc(C(=O)Nc4cccc(C(=O)O)c4)cc3C2=O)c1`, the growth rescue is -0.247%.

As to `COC(=O)[C@@H]1C[C@@]2(O)[C@@H](O)[C@@H](O)[C@@H](O)C[C@H]2N1Cc1ccc(C)s1`, the growth rescue is -0.441%. `CCCCC/C=C/C1=CC(=O)C[C@H](c2ccc(Cl)cc2)C1`: the growth rescue was -0.132%. Next, `CCOc1cc(/C=C(/C#N)c2ccc(Cl)cc2)cc(Cl)c1OCC(=O)O`: -0.745%; `CCCc1nc2scc(-c3ccc(C)cc3)c2c(=O)n1N`: 0.943%. In the case of `COc1cc(/C=C2\Oc3ccc(C#Cc4ccc(O)cc4)cc3C2=O)cc(OC)c1` it was -1.52%; in that of `CCCCNC(=S)N/N=C1\CCCCc2ccccc21`, 63.9% (active).

Regarding `CC[C@]12c3[nH]c4ccc(OC)cc4c3CCN1C(=O)C(CC(=O)NCc1ccco1)C[C@@H]2C(=O)N1CCN(C(=O)C2CC2)CC1` (stereo partly drawn), the growth rescue was -1.76%.

Consider `Cc1cccc(OCC(O)CN2CCN(S(=O)(=O)c3ccc(C)cc3C)CC2)c1` (stereo not drawn), for which the growth rescue was 0.709%. Regarding `COc1ccc(OCC(O)CN(C)C(=O)C(C)Oc2ccccc2)cc1` (stereo not drawn), the growth rescue is -0.614%. For the molecule `Cc1cc(C(=O)CCC(=O)NNC(=O)c2ccccc2O)c(C)s1`, the growth rescue was -0.863%. As to `Cc1ccc2c(c1)N(CC(=O)N1CCOCC1)C(=O)CO2`, the growth rescue was -0.417%. Take `O=C(Cn1nnc(-c2ccccc2)n1)N/N=C/c1ccc(-c2ccc(Cl)cc2)o1`: the growth rescue is -1.63%. Consider `Cc1no[n+]([O-])c1COc1ccccc1/C=C1\NC(=S)NC1=O`, for which the growth rescue is 0.211%. Next, `Cc1ccc(C(=O)OC2CCCN(C)C2)cc1` (stereo not drawn): -1.37%; `Oc1ccc2ccccc2c1N=Nc1nccs1`: 118% (active); `O=C(O)C1=C[C@H](c2cccs2)C[C@H](OCCCCO)O1`: -1.21%.

As to `Cc1ccc(-c2nc(CSCC(=O)NC3CCN(Cc4ccccc4)CC3)c(C)o2)cc1`, the growth rescue was 0.251%.

Regarding `COC(=O)C(C(=O)Nc1cccc(C)n1)C1CCCCCC1` (stereo not drawn), the growth rescue is -0.474%. In the case of `CC(C)NC(=O)N1CCN(c2ccncc2S(=O)(=O)N2CCCCC2)CC1` it was -0.643%; in that of `O=C(Cn1cnc2c(nnn2-c2ccccc2)c1=O)N1CCC(Cc2ccccc2)CC1`, -0.205%. `Cc1nc(Cl)c(C#N)c2c1CCCC2`: the growth rescue is 0.263%. Regarding `Cc1ccc2c(c1)N(C(=O)CCC(=O)NCc1cccnc1)CCO2`, the growth rescue is -1.04%. Turning to `Cn1cncc1C#Cc1c(-c2ccsc2)sc2ccccc12`, the growth rescue is 311% (active). On to `Cc1ccnc2nc(C(=O)Nc3nnc(-c4ccccc4)o3)nn12`, for which the growth rescue is -0.238%.

As to `COc1ccc(C(=O)NC(=S)NNC(=O)CCc2ccccc2)cc1`, the growth rescue is 277% (active). With `CC(C)(CNC(=O)c1ccc(Cl)c(S(=O)(=O)N2CCc3ccccc3C2)c1)N1CCOCC1`, the growth rescue was -1.18%. On to `Cc1ccc2[nH]c(=O)c(CN(CCCN(C)C)C(=O)Nc3cccc(Cl)c3)cc2c1`, for which the growth rescue is -0.771%. Take `CCC(=O)N1CCN(c2ccccc2NC(=O)COc2cccc(C)c2C)CC1`: the growth rescue was 2.68%. For the molecule `CC/C(=N\NC(=O)c1ccccc1O)c1c(O)n(Cc2ccccc2)c(=O)[nH]c1=O`, the growth rescue is 44.8% (active). Next, `COc1ccc(CCNC(=O)COC(=O)c2cnc(Cl)c(Cl)c2)cc1`: -2.56%; `COC(=O)c1sc(N)c(C(=O)OC)c1COC(=O)CNS(=O)(=O)c1ccc(C)cc1`: 0.164%; `Cc1cc(Nc2cccc(C)c2C)n2ncnc2n1`: -0.558%. Take `COCc1c(N)c(C)nc(Cl)c1C#N`: the growth rescue was 51% (active). In the case of `CC(C)(C)NC(=O)c1ccc(Cn2cc(C(F)(F)F)ccc2=O)cc1` it was -0.625%; in that of `O=C(NNc1cc(Cl)ccc1Cl)c1cccnc1Cl`, 0.035%. As to `CCC(C(=O)NCCC(C)C)N(Cc1ccccc1Cl)C(=O)c1snc(C(N)=O)c1N` (stereo not drawn), the growth rescue was 0.982%. On to `Cc1ccc2c(c1)C(c1ccccc1)N(C(=O)c1ccc(F)cc1)CC(=O)N2` (stereo not drawn), for which the growth rescue is 0.27%. As to `CCN(CC(=O)Nc1c(F)cccc1F)C(=O)CN1c2cccc3cccc(c23)S1(=O)=O`, the growth rescue is 0.416%. Take `CC(=O)Nc1ccc(S(=O)(=O)NCC(=O)OCC(=O)c2ccc[nH]2)cc1`: the growth rescue is -1.02%. As for `CCOC(=O)c1c(NC(=O)NC(C)(C)C)sc2c1CCN(C)C2`, the growth rescue is -1.54%.

(Values after PubChem BioAssay AID504582 (Broad Institute, 2011).)
